Screening results deposited in PubChem BioAssay by National Center for Advancing Translational Sciences (NCATS).
Hits are enriched below; roughly 19% of the tested compounds scored in any of these assays.
HT1080-NT tox: kills 2HG-producing HT-1080-NT fibrosarcoma cells; HT-1080-NT fibrosarcoma viability, CellTiter-Glo ATP luminescence, 48 h; Potency, µM (series often up to 46.1 µM), usual class: cytotoxic; 360,000 tested, 1.6% active;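 note: NT is the 2HG producing partner of a matched IDH1 knockdown line; nearly all actives have a fitted effect of over 55% in size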
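HT-1080-NT; 750 cells/well; 5% FBS RPMI; 48 h compound, 37 degrees C; CellTiter-Glo luminescence; curve fitting and curve-class assignment.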
TDP1 cell CPT: growth inhibition of DT40 Tdp1-/-;hTDP1 cells with camptothecin (screen for TDP1 inhibitors); AID 686979; chicken DT40 Tdp1-/-;hTDP1 cells + 20 nM CPT, ATP luminescence, 48 h; Potency, µM (highest dose often 46.2 µM), most hits filed as inhibitors; 420,000 tested, 12% active; note: nearly all actives have a fitted effect of over 55% in size
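Chicken DT40 Tdp1-/- cells complemented with human TDP1, 400 cells/well, exposed to compounds plus 20 nM camptothecin for at least 48 h at 37 C; viability read as ATP content by CellTiter-Glo luminescence.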
HT1080 IDH1KD tx: kills HT-1080 cells with IDH1 knockdown; HT-1080 IDH1 knockdown viability, ATP luminescence, 48 h; Potency, µM (highest dose often 46.1 µM), most hits filed as cytotoxic; 360,000 tested, 2% active; AID 686971
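Viability of IDH1-knockdown HT-1080 fibrosarcoma cells was assessed by CellTiter-Glo after 48 h at 37 °C with titrated compound; concentration-effect curves were classified by fit quality and response size.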
TDP1 cell noCPT: qHTS for Inhibitors of human tyrosyl-DNA phosphodiesterase 1 (TDP1): qHTS in cells in absence of CPT | DT40 Tdp1-/- hTDP1 cells, no CPT, ATP luminescence, 48 h | Potency, µM (titrated, usually from 46.2 µM), hits mostly inhibitors | 420,000 tested, 15% active | AID 686978, 2013; note: nearly all actives have a fitted effect of over 55% in size
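Stably hTDP1-transfected Tdp1-null chicken DT40 cells were treated with library compounds minus camptothecin and grown for at least 48 hr at 37 °C, after which cellular ATP was quantified by luminescence.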
IL-1B inflam inh: inflammasome signaling inhibition, IL-1 beta readout; THP-1 LPS/ATP IL-1B secretion, AlphaLISA, 16 h; stronger effect = lower value; activity change, % at 57.5 µM; 360,000 tested, 4.7% active; AID 743279; in the data active = activity change below about -50%; inconclusive = mostly about -30% to -49%
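Secreted IL-1B measured by AlphaLISA bead assay after 16 h compound exposure of THP-1 cells; compounds (final up to 57.5 uM) added 1 h before LPS (250 ng/mL) and ATP (1.25 mM) stimulation; lower signal means less secretion.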
ELG1 DNA repair: ELG1-dependent DNA repair inhibition; HEK293T ELG1-luciferase reporter, luminescence, 16 h; DNA damage induced by 5-fluorouridine; Potency, µM (doses to about 46.1 µM), most hits filed as inhibitors; 330,000 tested, 2.3% active; note: nearly all actives have a fitted effect of over 55% in size
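HEK293T cells expressing luciferase-tagged ELG1 (2,000/well) received 5-Fluorouridine plus compound or DMSO for 16 hr at 37 °C. Luciferase was read by ONE-Glo luminescence after 30 min at room temperature.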
Large screens that a line does not name were inactive. Unless noted, calls come from the whole dose curve; as a rule, active = well fitted curve in the direction sought with a large enough effect; inconclusive = small, poorly fitted or top-dose-only effect, or another doubt; inactive = no such curve, though single readings can be large; an effect the other way counts as inactive or inconclusive.

CCCC(=O)Nc1nnc(S(=O)(=O)N(C)Cc2ccc(Cl)cc2)s1	none (no result: HT1080-NT tox, HT1080 IDH1KD tx, IL-1B inflam inh, ELG1 DNA repair)
COc1ccc(N(CC(=O)Nc2ccc(S(=O)(=O)N3CCOCC3)cc2)S(=O)(=O)c2ccc(F)cc2)cc1	TDP1 cell CPT inconclusive, TDP1 cell noCPT inconclusive
O=S(=O)(c1ccccc1)c1nnn2c1nc(NC1CCN(Cc3ccccc3)CC1)c1ccccc12	TDP1 cell CPT 5.8µM, TDP1 cell noCPT 8.2µM, IL-1B inflam inh inconclusive, ELG1 DNA repair inconclusive
COc1ccc(Oc2ncc3ncc(=O)n(C4CC4)c3n2)cc1	none (no result: HT1080-NT tox, HT1080 IDH1KD tx, IL-1B inflam inh, ELG1 DNA repair)
O=C(COS(=O)c1ccccc1)Nc1cc(Cl)ccc1N1CCOCC1 (stereo not drawn)	TDP1 cell noCPT inconclusive, ELG1 DNA repair inconclusive
O=C(C1=C[C@@H](C2CCCCC2)C[C@@H](OCc2ccc(CO)cc2)O1)N1CCN(Cc2ccc3c(c2)OCO3)CC1	HT1080-NT tox inconclusive, TDP1 cell CPT inconclusive, HT1080 IDH1KD tx inconclusive, TDP1 cell noCPT 16.4µM, IL-1B inflam inh -63.3, ELG1 DNA repair inconclusive
NC(=O)c1ccsc1NC(=O)CCS(=O)(=O)c1ccc(Cl)cc1	TDP1 cell CPT inconclusive, TDP1 cell noCPT inconclusive
CCOc1ccc(NC(=O)COC(=O)C2CC2C)cc1 (stereo not drawn)	TDP1 cell CPT inconclusive, TDP1 cell noCPT 18.4µM, ELG1 DNA repair inconclusive
Cc1c(C#N)c(NC(=O)CCl)n(Cc2ccccc2)c1C	HT1080-NT tox inconclusive, TDP1 cell CPT 2.6µM, HT1080 IDH1KD tx 1.6µM, TDP1 cell noCPT 2.6µM, IL-1B inflam inh -57, ELG1 DNA repair inconclusive
COc1ccc(C(C(=O)NC2CCCCC2)N(Cc2cccs2)C(=O)Cc2c[nH]c3ccccc23)cc1 (stereo not drawn)	HT1080-NT tox inconclusive, TDP1 cell CPT 4.61µM, HT1080 IDH1KD tx inconclusive, TDP1 cell noCPT 18.4µM, IL-1B inflam inh -58.5, ELG1 DNA repair inconclusive
CC1(C(=O)Nc2ccc(F)c(Cl)c2)Cc2c(-c3ccccc3)ccnc2O1 (stereo not drawn)	HT1080-NT tox inconclusive, TDP1 cell CPT inconclusive, HT1080 IDH1KD tx inconclusive, TDP1 cell noCPT inconclusive (no result: ELG1 DNA repair)
C=CCn1c(C)cc(C(=O)CSc2nnc(NCc3ccccc3)s2)c1C	HT1080-NT tox inconclusive, TDP1 cell CPT 9.2µM, HT1080 IDH1KD tx inconclusive, TDP1 cell noCPT 15µM
CCn1cc(C(=O)NCCc2ccccc2)c(=O)c2cc(S(=O)(=O)N3CCOCC3)ccc21	none (no result: HT1080-NT tox, HT1080 IDH1KD tx, IL-1B inflam inh, ELG1 DNA repair)
O=C(CCN1CCOCC1)c1ccc(Br)cc1	HT1080-NT tox inconclusive, TDP1 cell CPT 3.26µM, HT1080 IDH1KD tx 25.9µM, TDP1 cell noCPT 2.59µM, IL-1B inflam inh -91.4
COC(=O)C1CC2=C(CCCC2=O)N(Cc2ccccc2)C1=O (stereo not drawn)	TDP1 cell CPT inconclusive (no result: ELG1 DNA repair)
O=C(CCl)N1c2ccccc2Oc2ccc3ccccc3c21	HT1080-NT tox inconclusive, TDP1 cell CPT 5.2µM, HT1080 IDH1KD tx 16µM, TDP1 cell noCPT 1.5µM, IL-1B inflam inh inconclusive (no result: ELG1 DNA repair)
Cc1ccc(C)c(COC(=O)c2cc(S(=O)(=O)N3CCCCC3)ccc2N2CCOCC2)c1	TDP1 cell CPT inconclusive, TDP1 cell noCPT 13µM, ELG1 DNA repair inconclusive
O=C(C1=C[C@H](C2CC2)C[C@H](OCc2ccc(CO)cc2)O1)N1CCN(Cc2ccc3c(c2)OCO3)CC1	TDP1 cell CPT inconclusive, TDP1 cell noCPT inconclusive, ELG1 DNA repair 6.51µM
O=C(CSc1nc2ccccc2c(=O)n1CC1CCCO1)NCc1ccccc1 (stereo not drawn)	HT1080-NT tox inconclusive
Cn1c(=O)c2c(nc(CN3CCOCC3)n2CC(=O)c2ccccc2)n(C)c1=O	TDP1 cell noCPT inconclusive (no result: ELG1 DNA repair)
C=CCNCCCCOc1cccc(Br)c1	IL-1B inflam inh -65
NS(=O)(=O)c1ccc(CCNC(=O)COC(=O)CN2C(=O)C3CCCCC3C2=O)cc1 (stereo not drawn)	none
CC1(C(=O)Nc2cnc3ccccc3c2)CCN1CCc1ccccc1 (stereo not drawn)	HT1080-NT tox inconclusive, TDP1 cell CPT inconclusive, TDP1 cell noCPT 18.4µM (no result: ELG1 DNA repair)
